In PubChem BioAssay (Tox21):
Values joined by “and” are separate entries in the source; they are usually repeats but may differ in a detail not shown here. Equal values may be shown once. Records with an inconclusive call do not appear. Where a call stands in place of a potency, no number is given. A structure can be active in one record and inactive in another. Active and inactive are the calls of the source. Unless noted, calls come from the whole dose curve; as a rule, active = well fitted curve in the direction sought with a large enough effect in the repeat runs; inconclusive = weak or mixed curves; inactive = no such curve, though single readings can be large; an effect the other way counts as inactive or inconclusive.

Columns and labels:
[1] = qHTS assay to identify small molecule agonists of the peroxisome proliferator-activated receptor delta (PPARd) signaling pathway - cell viability counter screen (AID 743211); note: nearly all actives have a fitted effect of over 55% in size; note: potency is the fitted concentration of half-maximal effect
Method in brief: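 HEK293H PPARd-bla, 3000 cells/well; 5 h preincubation 37C/5% CO2; cpd in DMSO, 17 h 37C; B/G FRET substrate 2 h RT; CellTiter-Glo 30 min RT, luminescence.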

[2] = target: Peroxisome proliferator-activated receptor delta (Homo sapiens) (UniProt Q03181); test: qHTS assay to identify small molecule agonists of the peroxisome proliferator-activated receptor delta (PPARd) signaling pathway (AID 743212; calls by dose curve)
Method in brief: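 GeneBLAzer UAS-bla HEK293H cells carrying a PPARδ construct were exposed to compounds at 37 °C. Beta-lactamase activity was read by FRET fluorescence after 2 h at room temperature with LiveBLAzer B/G substrate.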

[3] = qHTS assay to identify small molecule antagonists of the peroxisome proliferator-activated receptor delta (PPARd) signaling pathway - cell viability counter screen (AID 743213); note: nearly all actives have a fitted effect of over 50% in size; note: potency is the fitted concentration of half-maximal effect
Method in brief: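 Same-well viability: cells pre-incubated 5 h, dosed with compound plus 300 nM L165041, kept 17 h at 37 C, FRET substrate 2 h RT, then CellTiter-Glo 30 min RT and luminescence.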

[4] = target: Peroxisome proliferator-activated receptor delta (Homo sapiens) (UniProt Q03181); test: qHTS assay to identify small molecule antagonists of the peroxisome proliferator-activated receptor delta (PPARd) signaling pathway (AID 743215; active = well fitted inhibition curve with a large enough effect in the signal ratio in the repeat runs, not every such curve was filed as active; the % refers to the signal ratio;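 note: cells stimulated with agonist L165041 at 300 nM final during compound exposure; series mostly up to about 62 µM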)
Method in brief: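 HEK293H UAS-bla, PPARd; agonist L165041 300 nM final with cpd in DMSO; 37 C 17 h; FRET substrate, RT 2 h; fluorescence intensity.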

[5] = target: Bile acid receptor (Homo sapiens) (UniProt Q96RI1); test: qHTS assay to identify small molecule antagonists of the farnesoid-X-receptor (FXR) signaling pathway (AID 743217; active = well fitted inhibition curve with a large enough effect in the signal ratio in the repeat runs, not every such curve was filed as active; the % refers to the signal ratio)
Method in brief: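 GeneBLAzer FXR-UAS-bla HEK 293T, CDCA-stimulated (50 uM final). Compound treatment 16 h, 37 °C. Detection: beta-lactamase cleavage of B/G FRET substrate, fluorescence.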

[6] = target: Bile acid receptor (Homo sapiens) (UniProt Q96RI1); test: qHTS assay to identify small molecule agonists of the farnesoid-X-receptor (FXR) signaling pathway (AID 743220; active = well fitted activation curve with a large enough effect in the signal ratio in the repeat runs, not every such curve was filed as active; the % refers to the signal ratio)
Method in brief: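 Beta-lactamase reporter under UAS control in GeneBLAzer FXR HEK 293T cells (5000/well) measured with LiveBLAzer FRET substrate after 2 h at room temperature. Compound exposure lasted 16 h at 37C.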

[7] = qHTS assay to identify small molecule antagonists of the farnesoid-X-receptor (FXR) signaling pathway - cell viability counter screen (AID 743221; active = well fitted cell-killing curve with a large enough effect in the repeat runs, not every such curve was filed as active; note: nearly all actives have a fitted effect of over 50% in size; note: potency is the fitted concentration of half-maximal effect)
Method in brief: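 Luminescence from CellTiter-Glo measures cytotoxicity in GeneBLAzer FXR-UAS-bla HEK 293T cells. Cells were exposed to compounds with 50 uM chenodeoxycholic acid (final) for 16 h at 37 C, in wells also used for the reporter readout.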

[8] = target: Vitamin D3 receptor (Homo sapiens) (UniProt P11473); test: qHTS assay to identify small molecule antagonists of the vitamin D receptor (VDR) signaling pathway (AID 743223; active = well fitted inhibition curve with a large enough effect in the signal ratio in the repeat runs, not every such curve was filed as active; the % refers to the signal ratio)
Method in brief: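 Antagonist mode uses 1alpha,25-dihydroxyvitamin D3 at 3 nM final as stimulus. VDR-bla cells receive compounds in DMSO, incubate 16 h at 37C, then a beta-lactamase FRET substrate for 2 h at room temperature before fluorescence measurement.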

[9] = qHTS assay to identify small molecule agonists of the farnesoid-X-receptor (FXR) signaling pathway - cell viability counter screen (AID 743218); note: nearly all actives have a fitted effect of over 45% in size; note: potency is the fitted concentration of half-maximal effect
Method in brief: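 Parallel cytotoxicity test: compound-treated (16 h, 37 C) HEK 293T FXR-bla reporter cells were lysed with CellTiter-Glo and luminescence recorded.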

[10] = target: Vitamin D3 receptor (Homo sapiens) (UniProt P11473); test: qHTS assay to identify small molecule agonists of the vitamin D receptor (VDR) signaling pathway (AID 743222; calls by dose curve)
Method in brief: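 In VDR-bla cells, compound-induced beta-lactamase expression is quantified by FRET substrate fluorescence. Treatment lasts 16 h at 37C; substrate develops 2 h at room temperature.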

Sequence of Vitamin D3 receptor (Homo sapiens) (P11473 whole entry, looked up): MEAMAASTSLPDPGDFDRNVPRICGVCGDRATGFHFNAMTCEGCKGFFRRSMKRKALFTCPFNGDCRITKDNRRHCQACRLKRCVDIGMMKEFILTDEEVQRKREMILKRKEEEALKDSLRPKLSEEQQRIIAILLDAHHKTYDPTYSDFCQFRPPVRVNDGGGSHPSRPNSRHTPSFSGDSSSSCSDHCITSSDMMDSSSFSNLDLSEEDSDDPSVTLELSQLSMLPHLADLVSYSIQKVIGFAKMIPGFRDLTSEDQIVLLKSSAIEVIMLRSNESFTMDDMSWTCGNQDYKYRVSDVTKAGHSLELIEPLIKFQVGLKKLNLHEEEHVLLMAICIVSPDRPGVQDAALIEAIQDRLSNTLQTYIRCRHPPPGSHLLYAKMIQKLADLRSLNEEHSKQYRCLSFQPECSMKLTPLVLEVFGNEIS
Sequence of Bile acid receptor (Homo sapiens) (Q96RI1 whole entry, looked up): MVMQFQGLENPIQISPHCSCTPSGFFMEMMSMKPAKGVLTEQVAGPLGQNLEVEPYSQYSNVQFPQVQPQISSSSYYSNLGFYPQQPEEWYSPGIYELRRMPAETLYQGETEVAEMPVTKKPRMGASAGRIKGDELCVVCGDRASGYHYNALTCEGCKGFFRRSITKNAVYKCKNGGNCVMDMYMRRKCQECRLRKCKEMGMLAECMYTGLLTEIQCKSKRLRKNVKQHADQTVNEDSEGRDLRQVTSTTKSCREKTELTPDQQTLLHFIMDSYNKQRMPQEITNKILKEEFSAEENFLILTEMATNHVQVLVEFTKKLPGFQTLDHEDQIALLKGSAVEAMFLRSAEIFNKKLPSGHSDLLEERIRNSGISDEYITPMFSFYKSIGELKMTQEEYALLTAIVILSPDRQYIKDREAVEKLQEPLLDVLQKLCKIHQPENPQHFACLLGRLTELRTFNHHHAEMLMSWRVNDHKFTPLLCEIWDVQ
Sequence of Peroxisome proliferator-activated receptor delta (Homo sapiens) (Q03181 whole entry, looked up): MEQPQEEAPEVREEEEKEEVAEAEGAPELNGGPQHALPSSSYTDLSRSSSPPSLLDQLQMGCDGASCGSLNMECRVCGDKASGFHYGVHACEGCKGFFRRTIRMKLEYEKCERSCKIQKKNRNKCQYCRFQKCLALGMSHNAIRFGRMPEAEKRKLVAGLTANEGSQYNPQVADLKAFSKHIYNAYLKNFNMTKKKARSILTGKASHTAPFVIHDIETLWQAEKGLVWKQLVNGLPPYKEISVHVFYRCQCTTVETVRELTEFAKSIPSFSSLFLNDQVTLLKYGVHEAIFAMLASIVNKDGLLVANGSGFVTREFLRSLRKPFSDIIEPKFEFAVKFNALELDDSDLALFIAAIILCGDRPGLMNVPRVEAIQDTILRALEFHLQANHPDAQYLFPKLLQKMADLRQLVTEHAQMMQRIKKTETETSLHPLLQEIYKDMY

Row | SMILES | Potency [1] | outcome [2] | Potency [3] | Potency [4] | Potency [5] | outcome [6] | Potency [7] | outcome [8] | Potency [9] | outcome [10] | viability change, negative = cytotoxic [9]
1 | CC(C)Oc1ccc2c(=O)c(-c3ccccc3)coc2c1 | inactive | inactive | inactive | inactive | inactive | inactive | inactive | inactive |  |  | 
2 | c1cc(-c2ccncc2)ccn1 | inactive | inactive | inactive | inactive |  |  |  | inactive | inactive | inactive | 
3 | CC(=O)O[C@]1(C(C)=O)CC[C@H]2[C@@H]3C=C(Cl)C4=CC(=O)[C@@H]5C[C@@H]5[C@]4(C)[C@H]3CC[C@@]21C | inactive | inactive | inactive | inactive |  |  | inactive | inactive | inactive |  | 
4 | CCC(C)CO (stereo unspecified) | inactive | inactive | inactive | inactive | inactive | inactive | inactive | inactive |  |  | 
5 | CCOCCOCCO | inactive | inactive | inactive | inactive |  |  |  |  | inactive |  | 
6 | Cn1cnc([N+](=O)[O-])c1Sc1ncnc2nc[nH]c12 | inactive | inactive | inactive | inactive |  |  |  |  | inactive |  | 
7 | COc1ccc(OC)c(C(O)CNC(=O)CN)c1 (stereo unspecified) | inactive | inactive | inactive | inactive | inactive | inactive | inactive | inactive | inactive | inactive | 
8 | COc1ccccc1/C=C/C=O | inactive | inactive | inactive | inactive | inactive | inactive | inactive | inactive | inactive |  | 
9 | CC(C)OC=O | inactive | inactive | inactive | inactive | inactive | inactive | inactive | inactive |  | inactive | 
10 | Cc1cccc([N+](=O)[O-])c1C | inactive | inactive | inactive | inactive |  |  | inactive | inactive | inactive |  | 
11 | Brc1cc(Oc2cc(Br)c(Br)c(Br)c2Br)c(Br)c(Br)c1Br | inactive | inactive | 55.2 µM (active) and inactive | inactive |  |  | inactive |  |  |  | 
12 | O=C=Nc1ccc(Cc2ccc(N=C=O)cc2)cc1 | inactive | inactive | inactive | inactive | inactive | inactive |  | inactive | inactive | inactive | 
13 | CC(C)(C)NC(=O)[C@H]1CC[C@H]2[C@@H]3CC[C@H]4NC(=O)C=C[C@]4(C)[C@H]3CC[C@]12C | inactive | inactive | inactive | inactive |  | inactive | inactive |  | inactive |  | 
14 | CCOC(=O)C(C#N)=C(c1ccccc1)c1ccccc1 | inactive | inactive | inactive | inactive | inactive | inactive | inactive |  |  |  | 
15 | COC(=O)C1=C(C)NC(C)=C(C(=O)OCCN(C)Cc2ccccc2)C1c1cccc([N+](=O)[O-])c1 (stereo unspecified) | 24.4 µM (active) and 26.6 µM (active) | inactive | 48.7 µM (active) and 26.6 µM (active) |  |  |  |  |  |  |  | 
16 | CN1C(C(=O)Nc2ccccn2)=C(O)c2ccccc2S1(=O)=O | inactive | inactive | inactive | inactive | inactive | inactive | inactive | inactive | inactive |  | 
17 | Oc1ccc(O)cc1 | inactive | inactive | inactive | inactive |  |  | inactive |  | inactive |  | 
18 | COc1ccc(C(=O)CC(=O)c2ccc(C(C)(C)C)cc2)cc1 | inactive | inactive | inactive | inactive |  | inactive | inactive | inactive | inactive |  | 
19 | O=C(c1ccccc1)c1ccc(O)cc1O | inactive | inactive | inactive | inactive | inactive | inactive | inactive |  | inactive |  | 
20 | CC(C(=O)O)c1cccc(C(=O)c2ccccc2)c1 (stereo unspecified) | inactive | inactive | inactive | inactive |  |  | inactive |  |  |  | 
21 | Cc1ncc[nH]1 | inactive | inactive | inactive | inactive | inactive | inactive | inactive | inactive | inactive | inactive | 
22 | O=S(=O)(O)c1ccc(O)cc1 | inactive | inactive | inactive | inactive |  |  |  | inactive | inactive |  | 
23 | CCCCOCCOCCOCCO | inactive | inactive | inactive | inactive |  |  | inactive | inactive | inactive | inactive | 
24 | OCCO | inactive | inactive | inactive | inactive | inactive | inactive | inactive | inactive | inactive |  | 
25 | Cc1c(OCC(F)(F)F)ccnc1CS(=O)c1nc2ccccc2[nH]1 (stereo unspecified) | inactive | inactive | inactive | inactive | inactive | inactive | inactive |  | inactive |  | 
26 | COC(C)COC(C)COC(C)CO (stereo unspecified) | inactive | inactive | inactive | inactive | inactive | inactive |  | inactive | inactive | inactive | 

Row | SMILES | Potency [1] | outcome [2] | Potency [3] | Potency [4] | Potency [5] | outcome [6] | Potency [7] | outcome [8] | Potency [9] | outcome [10] | viability change, negative = cytotoxic [9]
27 | O=[N+]([O-])c1ccc2c(c1)Cc1ccccc1-2 | inactive | inactive | inactive | inactive |  |  |  |  |  |  | 
28 | Nc1ncnc2nc[nH]c12 | inactive | inactive | inactive | inactive | inactive | inactive |  | inactive | inactive | inactive | 
29 | C=CC(C)(CCC=C(C)C)OC(C)=O (stereo unspecified) | inactive | inactive | inactive | inactive | inactive | inactive | inactive | inactive | inactive |  | 
30 | CN(C)CCN(Cc1cccs1)c1ccccn1 | inactive | inactive | inactive | inactive |  |  |  | inactive | inactive | inactive | 
31 | CN(C)c1nc(N(C)C)nc(N(C)C)n1 | inactive | inactive | inactive | inactive | inactive | inactive |  | inactive |  |  | -6.22% [at 5.95 µM] (inactive)
32 | Cc1[nH]c(=O)c(C#N)cc1-c1ccncc1 | inactive | inactive | inactive | inactive |  |  | inactive |  | inactive |  | 
33 | CCCCC(CC)COC(=O)c1ccc(N(C)C)cc1 (stereo unspecified) | inactive | inactive | inactive | inactive |  | inactive |  | inactive |  | inactive | 
34 | CN(C)CCC=C1c2ccccc2CCc2ccccc21 | 43.7 µM (active) and 38.9 µM (active) and 29.8 µM (active) | inactive | 24.5 µM (active) | inactive | inactive | inactive | 43.7 µM (active) and 29.8 µM (active) | inactive | 49 µM (active) and 19.5 µM (active) | inactive | 
35 | c1ccc(Nc2ccccc2)cc1 | inactive | inactive | inactive | inactive |  |  | inactive | inactive | inactive |  | 
36 | CCCCC(CC)COP(=O)(OCC(CC)CCCC)OCC(CC)CCCC (stereo unspecified) | inactive | inactive | inactive | inactive | inactive | inactive |  | inactive |  |  | 
37 | O=C(/C=C/c1ccccc1)OCc1ccccc1 | inactive | inactive | inactive | inactive |  |  |  |  |  |  | 
38 | CCCCCCCCCC(=O)OC | inactive | inactive | inactive | inactive | inactive | inactive | inactive |  | inactive |  | 
39 | CCC(C)(O)CCCC(C)C (stereo unspecified) | inactive | inactive | inactive | inactive | inactive | inactive |  |  |  |  | 
40 | O=Cc1ccccc1O | inactive | inactive |  | inactive |  |  |  | inactive | inactive |  | 
41 | CC1=CC2C3CC(C=C3C)C2C1 (stereo unspecified) | inactive | inactive | inactive | inactive |  |  | inactive |  |  | inactive | 
42 | OC1CCCCCCCCCCC1 | inactive | inactive |  | inactive |  |  | inactive |  |  |  | 
43 | CC(=O)Oc1ccccc1C(=O)Nc1ncc([N+](=O)[O-])s1 | inactive | inactive |  |  | inactive |  |  |  |  |  | 
44 | Clc1nc(Cl)c(Cl)c(Cl)c1Cl | inactive | inactive |  | inactive |  |  |  | inactive | inactive | inactive | 
45 | CCC(C)c1ccccc1O (stereo unspecified) | inactive | inactive |  | inactive |  |  | inactive | inactive | inactive | inactive | 
46 | Nc1ncn([C@@H]2O[C@H](CO)[C@@H](O)[C@H]2O)c(=O)n1 | inactive | inactive | inactive |  |  |  | inactive |  |  |  | 
47 | C[Si](C)(C)O[Si](C)(C)C | inactive | inactive |  | inactive | inactive | inactive | inactive | inactive |  | inactive | 
48 | Cc1ccc(C)c(O)c1C | inactive | inactive |  | inactive |  |  |  | inactive |  |  | 
49 | O=c1oc(=O)c2cc3c(=O)oc(=O)c3cc12 | inactive | inactive |  | inactive |  |  | inactive | inactive |  | inactive | 
50 | C=C(C)C(=O)OCCOC(=O)C(=C)C | inactive | inactive |  | inactive |  |  | inactive | inactive | inactive |  | 
51 | CC(CCC(=O)O)(c1ccc(O)cc1)c1ccc(O)cc1 | inactive | inactive |  | inactive | inactive | inactive | inactive | inactive |  | inactive | 
